This is a sample that favours compounds with a hit; in the whole collection about 3.7% have one here.
esBAF inh: blocks esBAF chromatin remodeling in mouse ES cells | Bmi1-luciferase knock-in reporter, 24 h; 100% = twice the neutral-well signal | AID 602393 | reporter increase, % at 12.5 µM | 350,000 compounds, 2% hits; in the data active = activation above about 40%; inconclusive = no clear call, values can overlap the other calls;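 also: 0% = median of the plate's neutral control wells and 100% = double that signal; a rise in the Bmi1 reporter signal indicates esBAF inhibition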
Ecoli rRNA inh: inhibitors of bacterial rRNA selective over humanized ribosomes. E. coli WT GFP vs humanized-ribosome RFP mutants, fluorescence, 24 h; active compounds read low; DMSO median 0, no signal -100. GFP signal change (wild-type ribosome), % (concentration not given with the values). 350,000 compounds, 1.6% hits;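 active = significant combined selectivity score with lowered wild-type GFP, culture density cut under 30%, mutant RFP and density less affected; inactive = any of these conditions unmet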
AF4-AF9 inh: MLL-AF4/AF9 protein interaction inhibition | AlphaScreen, biotin-AF4 peptide binding to FLAG-AF9 | inhibition, % at 10 µM | 350,000 compounds, 0.47% hits;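 active = every replicate reaching a set inhibition limit, whatever the replicate mean, cut at about 25% in these data; inconclusive = mean inhibition reaches that limit but some replicates miss it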;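 also: 0% = plate neutral control median and 100% = total signal loss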
Target sequence (P42568 whole entry, looked up): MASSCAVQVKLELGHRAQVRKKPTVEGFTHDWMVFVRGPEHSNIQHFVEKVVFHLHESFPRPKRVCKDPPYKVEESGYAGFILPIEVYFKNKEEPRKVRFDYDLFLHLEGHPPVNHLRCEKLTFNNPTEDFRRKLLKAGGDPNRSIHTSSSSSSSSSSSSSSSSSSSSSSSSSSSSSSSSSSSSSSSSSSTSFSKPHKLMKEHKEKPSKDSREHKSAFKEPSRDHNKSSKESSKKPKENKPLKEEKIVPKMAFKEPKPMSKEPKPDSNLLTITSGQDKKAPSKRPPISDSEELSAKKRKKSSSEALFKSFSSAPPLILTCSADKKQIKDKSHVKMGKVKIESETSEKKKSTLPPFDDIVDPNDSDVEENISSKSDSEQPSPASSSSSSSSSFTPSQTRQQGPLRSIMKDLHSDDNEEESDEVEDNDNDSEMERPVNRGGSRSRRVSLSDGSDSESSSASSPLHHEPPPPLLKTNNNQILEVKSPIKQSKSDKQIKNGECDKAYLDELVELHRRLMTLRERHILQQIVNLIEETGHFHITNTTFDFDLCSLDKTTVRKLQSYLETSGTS
Wnt bcat act: Wnt/beta-catenin pathway activation; Wnt/beta-catenin reporter cell assay, activator, plate reader; 300,000 compounds, 1.2% hits; activation, % at 9.35 µM; AID 743398; in the data active = activation above about 30%, passing the limit was not always enough; inconclusive = no clear call, values can overlap the other calls;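 also: 0% = neutral control wells and 100% = positive control wells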
MITF TRPM1 HTS: MITF TRPM1 promoter activation in melanoma cells. SK-MEL-5 TRPM1-promoter luciferase, 24 h; % of positive control, neutral wells = 0. activation, % at 12.5 µM. 300,000 compounds, 0.75% hits. AID 588334;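 active = mean activation of at least 80% with every replicate also reaching 80%; inconclusive = mean reaches 80% but some replicate falls short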;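 also: 0% = neutral control wells and 100% = parthenolide positive control wells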
Ring1 derepress: esBAF inhibition confirmed by Ring1 de-repression; shares compounds with esBAF inh; mouse ESC E14, Ring1 mRNA RT-qPCR fold change; fold change at 33 µM; 550 tested, under 10 active; AID 743176;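 active = Ring1 gene expression raised more than 2-fold over untreated cells in both replicates at either tested dose; inconclusive = only one replicate above 2-fold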;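 also: Ring1 transcript normalised to actin housekeeping signal by TaqMan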
Fgf4 repress: esBAF inhibition confirmed by Fgf4 repression | Fgf4 expression fold change at 33 µM | AID 743177 | 550 compounds, 4% hits | mouse ESC E14, Fgf4 mRNA qPCR fold change; active compounds read low | shares compounds with esBAF inh;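 active = Fgf4 expression under 0.8 fold of control in both repeat measurements at one or both tested doses; inconclusive = under 0.8 fold in just a single repeat measurement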;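 also: Fgf4 transcript normalised to actin in duplex TaqMan qPCR; cells exposed to compound for 24 h before lysis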
esBAF Bmi1 qPCR: de-represses Bmi1 in mouse ESCs, confirming esBAF inhibition; shares compounds with esBAF inh; mouse ESE14 ES cells, Bmi1 mRNA qPCR fold; active compounds read high; fold change at 33 µM; 550 tested, under 10 active; AID 743180;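 active = Bmi1 expression fold change above 6 at either tested concentration, seen in replicate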;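 also: higher fold means more Bmi1 de-repression and stronger esBAF inhibition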
A549 tox SP: cytotoxicity in A549 cells; shares compounds with esBAF inh; 550 tested, under 10 active; cell viability change % (negative = cytotoxic), % at 25 µM, hits read low; plate reader; AID 743188; call rule not given here
HepG2 tox SP: HepG2 cell cytotoxicity at single point; shares compounds with esBAF inh; activity change, negative = inhibition, % at 25 µM; 550 compounds, 4% hits; AID 743189; plate reader; active compounds read low; in the data active = activity change below about -50%
HEK293 cytotox SP: HEK293 cell cytotoxicity at single point. shares compounds with esBAF inh. plate reader. activity change, negative = inhibition, % at 25 µM, hits read low. 550 compounds, 3% hits; in the data active = activity change below about -38%, passing the limit was not always enough
Starred values were filed as active, the others as inactive; ? = inconclusive; / = no result given.

SMILES	esBAF inh	Ecoli rRNA inh	AF4-AF9 inh	Wnt bcat act	MITF TRPM1 HTS	Ring1 derepress	Fgf4 repress	esBAF Bmi1 qPCR	A549 tox SP	HepG2 tox SP	HEK293 cytotox SP
Cc1ccc(NC(=O)CCc2nnc3ccc(N4CCC5(CC4)OCCO5)nn23)nc1	3	6	1	0	-3	/	/	/	/	/	/
CC(=O)Nc1ccc2nc(C)n(Cc3ccc(Cl)cc3)c(=O)c2c1	55*	/	/	/	/	1.6	0.81	1.3	-6	-12	-17
CC(C)(C)C(=O)N1CCN(c2nc3ccccc3s2)CC1	64*	-4	1	20	122*	1.2	0.87	1.1	3	11	-3
C[C@@H]1CN([C@H](C)CO)C(=O)c2cc(C3=CCCC3)cnc2O[C@H]1CN(C)C(=O)c1ccccc1	3	1	-1	/	/	/	/	/	/	/	/
CCn1c(COc2ccc(OC)cc2)nc2ccccc21	61*	/	/	43*	59	1	0.96	1.4	-13	15	-9
C[C@@H]1CCCCO[C@@H](CN(C)Cc2ccc(C(=O)O)cc2)[C@@H](C)CN([C@H](C)CO)C(=O)c2cc(N(C)C)ccc2O1	-10	3	/	/	/	/	/	/	/	/	/
O=C(Cc1ccccc1)N[C@H]1C=C[C@H](CC(=O)N2CCOCC2)O[C@H]1CO	0	-3	4	/	/	/	/	/	/	/	/
N/C(=N\OC(=O)CC1CCCCC1)c1ccccn1	82*	1	-6	/	88*	1.4	?	1.6	-1	-24	8
Fc1ccc(Nc2nnc(-c3ccncc3)s2)cc1Cl	67*	-15	2	1	/	1.2	0.88	1.6	-6	-25	-2
COc1ccc(Nc2nc(C)c(C(C)=O)s2)cc1	82*	7	-5	5	/	1.2	0.88	1.4	-5	-8	0
COc1ccc(NC(=O)O/N=C/c2ccccc2)cc1	53*	2	1	39*	75	1	?	1.7	-9	-34	-9
Cc1nc(Nc2ccccc2)sc1C(=O)c1ccc(F)cc1	66*	-68	9	10	53	1.1	0.88	1.5	7	-12	0
Cn1c(-c2ncc(F)cc2F)cc2onc(-c3c(F)cccc3Cl)c2c1=O	91*	1	-51	40*	87*	0.9	?	1.4	3	0	1
N#CC(c1ccccc1O)N1N=C(c2ccccc2)CC1c1ccccc1 (stereo not given)	58*	-18	7	29	29	1.1	0.95	1.3	-3	7	-4
Cc1cccc(-n2nnc(C(=O)Nc3ccc(F)cc3)c2N)c1	62*	/	/	/	/	0.94	0.84	1.9	-4	-38	-11
CC(C)c1ccc(CNc2ncccn2)cc1	55*	6	-18	11	/	1.2	0.83	1.7	-7	-16	-11
COc1ccc(C)cc1NC(=O)c1ccc2c(c1)OCO2	11	/	/	/	0	/	/	/	/	/	/
COc1ccc(NC(=O)c2nc(C)c(C3(C)CC(c4ccccc4)=NO3)s2)cc1 (stereo not given)	-20	-2	1	-6	-28	/	/	/	/	/	/
O=C(N/N=C/c1ccc(OC(=O)c2ccccc2Cl)cc1)c1cc(O)cc(O)c1	6	-1	4	-6	8	/	/	/	/	/	/
c1ccc(-c2ccc(C(c3ccccc3)n3ccnc3)cc2)cc1 (stereo not given)	11	-63	1	-1	5	/	/	/	/	/	/
CC(=O)N(/N=C1\Sc2ccccc2C1=O)c1ccccc1	81*	/	/	/	/	1.1	/	1.2	-3	-1	-12
CCN(CC)CCNc1ccc(CO)c2sc3ccccc3c(=O)c12	10	-21	12	1	-26	/	/	/	/	/	/

Source: PubChem BioAssay (Broad Institute)
